Test results published in PubChem BioAssay (NCATS).
Active and inactive are the calls of the source. The call rests on the fitted dose curve; in most records, active means well fitted curve in the direction sought with a large enough effect; inconclusive means small, poorly fitted or top-dose-only effect, or another doubt; inactive means no such curve, though single readings can be large; an effect the other way counts as inactive or inconclusive.

Each compound was assayed against Alpha-galactosidase A (Homo sapiens) (UniProt P06280) (assay: Counterscreen for Glucocerebrosidase Inhibitors: qHTS Assay for Human alpha-Galactosidase at pH 4.5 (AID 992)). Settings: purified enzyme, fluorogenic substrate; series mostly up to 76.9 µM.
Outline: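 Fluorogenic 1536-well qHTS at pH 4.5 (citrate, Tween-20): 2 nM enzyme, 80 uM 4-MU-alpha-galactoside, 20 min room temperature, NaOH/glycine stop. Titration 0.7 nM to 77 uM, data normalized to no-enzyme and full-activity controls, Hill-fitted AC50.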

Chain of Alpha-galactosidase A (Homo sapiens) (P06280 whole entry, looked up): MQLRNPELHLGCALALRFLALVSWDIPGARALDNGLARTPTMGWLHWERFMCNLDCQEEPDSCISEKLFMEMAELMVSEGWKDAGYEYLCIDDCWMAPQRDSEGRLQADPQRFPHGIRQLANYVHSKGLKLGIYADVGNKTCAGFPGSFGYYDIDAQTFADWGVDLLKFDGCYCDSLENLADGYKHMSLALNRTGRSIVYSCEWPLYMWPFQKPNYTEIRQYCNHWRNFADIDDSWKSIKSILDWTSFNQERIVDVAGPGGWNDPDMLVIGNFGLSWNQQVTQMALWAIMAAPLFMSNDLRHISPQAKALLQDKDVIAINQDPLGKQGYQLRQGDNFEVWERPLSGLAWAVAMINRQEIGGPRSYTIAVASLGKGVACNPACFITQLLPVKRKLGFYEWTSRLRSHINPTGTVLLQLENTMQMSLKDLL

SMILES	outcome
N[C@@H]1CCc2cc(O)c(O)cc2C1	inactive
CC(C)n1cc2c3c(cccc31)[C@@H]1C[C@H](C(=O)O[C@@H](C)[C@H](C)O)CN(C)[C@H]1C2	inactive
CCN(CC)C(=O)N[C@H]1C[C@H]2c3cccc4[nH]cc(c34)C[C@@H]2N(C)C1	inactive
CC[C@H](CO)NC(=O)[C@@H]1C=C2c3cccc4[nH]cc(c34)C[C@@H]2N(C)C1	inactive
N[C@@H](Cc1cc(O)c(O)cc1O)C(=O)O	inactive
COc1ccc2c(c1)[C@]13CCCC[C@@H]1[C@H](C2)N(C)CC3	inactive
CC(C)(C)NC[C@H](O)c1ccccc1Cl	inactive
C=CCN1CC[C@]23c4c5ccc(O)c4O[C@@H]2C(=O)CC[C@@]3(O)[C@H]1C5	inactive
CC(C)(O)[C@H]1[C@H]2OC(=O)[C@@H]1[C@]1(O)C[C@H]3O[C@]34C(=O)O[C@H]2[C@]14C (tested in a mixture with another compound)	inactive
C=CCN1CC[C@@]23CCCC[C@@H]2[C@@H]1Cc1ccc(O)cc13	inactive
C[C@H](N)c1cccc(Cl)c1Cl	inactive

What follows are compounds tested against alpha-glucosidase (Oryza sativa, rice) (UniProt Q653V4) (assay: Counterscreen for Glucocerebrosidase Inhibitors: qHTS Assay for Rice alpha-Glucosidase at pH 5.0 (AID 997)). Settings: rice alpha-glucosidase enzyme activity; series mostly up to 76.9 µM.
Outline: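 Endpoint fluorogenic assay at pH 5.0: compounds (0.7 nM to 77 uM) titrated against 4 nM rice enzyme and 400 uM 4-MU-alpha-glucoside for 20 min at room temperature; NaOH/glycine stop, read ex 365/em 440 nm, Hill-fitted AC50.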

SMILES	outcome
N[C@@H]1CCc2cc(O)c(O)cc2C1	inactive
CC(C)n1cc2c3c(cccc31)[C@@H]1C[C@H](C(=O)O[C@@H](C)[C@H](C)O)CN(C)[C@H]1C2	inactive
CCN(CC)C(=O)N[C@H]1C[C@H]2c3cccc4[nH]cc(c34)C[C@@H]2N(C)C1	inactive
CC[C@H](CO)NC(=O)[C@@H]1C=C2c3cccc4[nH]cc(c34)C[C@@H]2N(C)C1	inactive
N[C@@H](Cc1cc(O)c(O)cc1O)C(=O)O	inactive
COc1ccc2c(c1)[C@]13CCCC[C@@H]1[C@H](C2)N(C)CC3	inactive
CC(C)(C)NC[C@H](O)c1ccccc1Cl	inactive
C=CCN1CC[C@]23c4c5ccc(O)c4O[C@@H]2C(=O)CC[C@@]3(O)[C@H]1C5	inactive
CC(C)(O)[C@H]1[C@H]2OC(=O)[C@@H]1[C@]1(O)C[C@H]3O[C@]34C(=O)O[C@H]2[C@]14C (tested in a mixture with another compound)	inactive
C=CCN1CC[C@@]23CCCC[C@@H]2[C@@H]1Cc1ccc(O)cc13	inactive
C[C@H](N)c1cccc(Cl)c1Cl	inactive

The compounds below were run against Alpha-galactosidase (Coffea arabica) (UniProt Q42656) (assay: Counterscreen for Glucocerebrosidase Inhibitors: qHTS Assay for Coffee Bean alpha-Galactosidase at pH 5.9 (AID 998)). Settings: coffee bean alpha-galactosidase enzyme assay; series mostly up to 76.9 µM.
Outline: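 Enzyme 2 nM + cpd (0.7 nM–77 uM titration) + 4-MU-alpha-Gal 80 uM, pH 5.9 citrate/Tween-20, RT 20 min, NaOH/glycine stop pH 10, fluor 365/440. Normalized to no-enzyme and full-activity controls; Hill-fit AC50.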

Chain of Alpha-galactosidase (Coffea arabica) (Q42656 whole entry, looked up): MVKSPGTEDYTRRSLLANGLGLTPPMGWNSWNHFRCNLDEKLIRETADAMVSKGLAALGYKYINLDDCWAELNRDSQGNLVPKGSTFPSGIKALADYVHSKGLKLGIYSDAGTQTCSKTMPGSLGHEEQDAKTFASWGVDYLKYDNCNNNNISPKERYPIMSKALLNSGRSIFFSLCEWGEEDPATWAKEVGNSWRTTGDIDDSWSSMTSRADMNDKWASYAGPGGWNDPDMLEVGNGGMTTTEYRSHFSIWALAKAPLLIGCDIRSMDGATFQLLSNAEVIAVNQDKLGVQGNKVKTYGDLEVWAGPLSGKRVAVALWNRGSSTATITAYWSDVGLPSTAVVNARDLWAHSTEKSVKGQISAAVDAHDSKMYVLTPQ

SMILES	outcome
N[C@@H]1CCc2cc(O)c(O)cc2C1	inactive
CC(C)n1cc2c3c(cccc31)[C@@H]1C[C@H](C(=O)O[C@@H](C)[C@H](C)O)CN(C)[C@H]1C2	inactive
CCN(CC)C(=O)N[C@H]1C[C@H]2c3cccc4[nH]cc(c34)C[C@@H]2N(C)C1	inactive
CC[C@H](CO)NC(=O)[C@@H]1C=C2c3cccc4[nH]cc(c34)C[C@@H]2N(C)C1	inactive
N[C@@H](Cc1cc(O)c(O)cc1O)C(=O)O	inactive
COc1ccc2c(c1)[C@]13CCCC[C@@H]1[C@H](C2)N(C)CC3	inactive
CC(C)(C)NC[C@H](O)c1ccccc1Cl	inactive
C=CCN1CC[C@]23c4c5ccc(O)c4O[C@@H]2C(=O)CC[C@@]3(O)[C@H]1C5	inactive
CC(C)(O)[C@H]1[C@H]2OC(=O)[C@@H]1[C@]1(O)C[C@H]3O[C@]34C(=O)O[C@H]2[C@]14C (tested in a mixture with another compound)	inactive
C=CCN1CC[C@@]23CCCC[C@@H]2[C@@H]1Cc1ccc(O)cc13	inactive
C[C@H](N)c1cccc(Cl)c1Cl	inactive
